Assay results as given in ChEMBL document CHEMBL1157539, “Thousands of chemical starting points for antimalarial lead identification” (Nature, 2010).

Key:
Type in all cases: functional
Plasmodium falciparum [1] = experiment: GSK_TCMDC: Inhibition of Plasmodium falciparum 3D7 in whole red blood cells, using parasite LDH activity as an index of growth. Test compounds present at 2uM
Plasmodium falciparum [2] = experiment: GSK_TCMDC: Inhibition of Plasmodium falciparum Dd2 in whole red blood cells, using parasite LDH activity as an index of growth. Test compounds present at 2uM
HepG2 = experiment: GSK_TCMDC: Percent inhibition of human HepG2 cell line. Test compounds present at 10uM.

| Structure (SMILES) | Inhibition (Plasmodium falciparum [1]) [%] | Inhibition (Plasmodium falciparum [2]) [%] | Inhibition (HepG2) [%] |
| --- | --- | --- | --- |
| Cc1cccc2nc(-c3cccc(-c4ccc(NC(=O)Cc5ccon5)cc4)c3)[nH]c12 | 87 | 38 | 34 |
| COc1ccc2nccc([C@@H](O)CN3CCC(NC(=O)/C=C/c4ccc(F)c5ccccc45)CC3)c2c1 | 100 | 75 | 37 |
| FC(F)(F)c1cccc(C=NNc2nc3ccccc3[nH]2)c1 | 100 | 99 | 1 |
| Cc1nnnn1-c1ccc(C(=O)N2CCC3(CC2)CN(Cc2ccc(Cl)c(Cl)c2)C(=O)O3)cc1 | 100 | 99 | 2 |
| CC(C)(CNCc1cccc(Oc2cccc(C(F)(F)F)c2)c1)c1nc(-c2ccnc(N)n2)c(-c2ccc(Cl)c(O)c2)[nH]1.Cl | 99 | 98 | 23 |
| CCC(C)NS(=O)(=O)c1ccc2nc(Nc3ccc(C)c(Cl)c3)n(C3CCCCC3)c2c1 (configuration not stated) | 99 | 98 | 0 |
| O=C(O)C(F)(F)F.O=c1[nH]ccc2nc(N[C@@H]3CCNC3)nc(Nc3ccc4c(c3)S(=O)(=O)CC4)c12 | 100 | 99 | 0 |
| CCn1ccc2c3c(N)nc(N)nc3ccc21 | 99 | 2 | 61 |
| Cc1cccc2nc(-c3cccc(-c4cccc(NC(=O)Nc5ccsc5)c4)c3)[nH]c12 | 100 | 41 | 15 |
| Cc1[nH]c(C)c(-c2ccc(-c3ccc(Cl)cc3)nc2)c(=O)c1Cl | 95 | 96 | 8 |
| CN1CCN(c2ccnc3ccc(NC(=O)Nc4ccc5ccccc5c4)cc23)CC1.Cl | 100 | 99 | 2 |
| O=C(O)C(F)(F)F.O=S(=O)(NCCN1CCCC1)c1ccc(-c2ccc(CNCc3ccsc3)cc2)cc1 | 95 | 36 | 44 |
| O=C(NCCCc1ccccc1)c1csc(C2CCCN(C(=O)c3ccc(O)c(-c4ccccc4)c3)C2)n1 (configuration not stated) | 97 | 97 | 5 |
| Cc1cc(O)c(CN2CCN(Cc3cccs3)CC2)cc1C(C)C | 98 | 97 | 7 |
| O=C(O)C(F)(F)F.c1cc(CN2CCc3ccccc3CC2)cc(-c2c[nH]c3nc(NC4CCCC4)ncc23)c1 | 99 | 49 | 31 |
| CC(C)CCN(Cc1cncn1Cc1cccc(Cl)c1)C(=O)c1cncc(-c2ccccc2)c1 | 99 | 0 | 9 |
| COc1cc(-c2[nH]c(-c3ccc(OCCN(C)C)cc3)cc2-c2ccncc2)ccc1Cl.Cl | 93 | 33 | 3 |
| CCCCCCCN1CC[C@@H](CCCc2ccnc3ccc(OCCCCN/C(N)=N/O)cc23)[C@@H](CC)C1.O=C(O)C(=O)O | 90 | 39 | 27 |
| CCN1CCC(N2CCC(C(=O)Nc3cccc(-c4cccc(Cl)c4)c3)CC2)CC1 | 91 | 82 | 54 |
| COc1ccc(-c2ccc(NC(=O)c3ccc(F)cc3)cc2)cc1CN1CCCN(C)CC1.O=C(O)C(F)(F)F | 98 | 35 | 29 |

| Structure (SMILES) | Inhibition (Plasmodium falciparum [1]) [%] | Inhibition (Plasmodium falciparum [2]) [%] | Inhibition (HepG2) [%] |
| --- | --- | --- | --- |
| CC(C)CNCc1ccc(-c2ccccc2CN(C(=O)NCCc2ccccc2)C2CCN(Cc3ccccc3)CC2)cc1.O=C(O)C(F)(F)F | 98 | 94 | 89 |
| N#Cc1c(N2CCCCCC2)nc(N)c2c(N)nc3c(c12)CC(=O)N3c1ccc(F)cc1 | 97 | 91 | 0 |
| Cc1cccc2nc(-c3ccc(-c4ccc(CNCCCN5CCCC5=O)cc4)s3)[nH]c12.O=C(O)C(F)(F)F | 100 | 43 | 17 |
| CCn1c(Sc2ccc([N+](=O)[O-])c(C#N)c2)nnc1-c1cccc(Cl)c1 | 89 | 22 | 8 |
| CS(=O)(=O)NCCCNCc1cccc(-c2ccc(-c3nc4cc(C(F)(F)F)ccc4[nH]3)cc2)c1.O=C(O)C(F)(F)F | 100 | 85 | 17 |
| O=C(Nc1ccon1)c1cc(-c2cccnc2)nc2ccc(Br)cc12 | 99 | 77 | 7 |
| O=C(/C=C/c1ccc(Cl)c(Cl)c1)NC1CCN(Cc2ccc(O)cc2)CC1.O=C(O)C(F)(F)F | 100 | 43 | 0 |
| Cc1cc(C)c(S(=O)(=O)N2CCCCC(c3cccc(C(F)(F)F)c3)=N2)c(C)c1 | 94 | 95 | 0 |
| COc1cc2nc(N3CCC(CNC(=O)/C=C/c4ccccc4F)CC3)nc(N)c2cc1OC.Cl | 100 | 88 | 0 |
| CC(C)(CNCc1cc(Cl)cc(Cl)c1)c1nc(-c2ccnc(N)n2)c(-c2ccc(Cl)c(O)c2)[nH]1.Cl | 92 | 2 | 54 |
| COc1cc(NC(=O)c2cccs2)c(C(=O)NCc2ccc(C)cc2)cc1OC | 93 | 88 | 3 |
| CC(C)N1CCN(C(CN2CCN(CCCOc3ccc4nonc4c3)CC2)c2ccc(F)cc2)CC1.Cl (configuration not stated) | 97 | 40 | 0 |
| Nc1nc(N)c2c(CCc3ccc(Cl)c(Cl)c3)cccc2n1 | 100 | 83 | 51 |
| Cc1cccc2nc(-c3ccc(-c4ccc(CNCCNC(=O)c5ccnn5C)cc4)cc3)[nH]c12.O=C(O)C(F)(F)F | 100 | 98 | 29 |
| Br.CC[C@H]1CN2CCc3cc(OC)c(OC)cc3[C@@H]2C[C@@H]1CC1=NCCc2c1[nH]c1ccc(OCc3ccccc3)cc21 | 100 | 89 | 57 |
| O=C(CN1CCCC1)Nc1cccc(C(=O)Nc2cccc(C(F)(F)F)c2)c1 | 95 | 83 | 9 |
| O=C(CCc1c[nH]cn1)Nc1cccc(-c2ccc(-c3nc4ccccc4[nH]3)cc2)c1 | 100 | 60 | 24 |
| O=C(/C=C/c1ccc(Cl)c(Cl)c1)NCCCCCN1CCC(NC(=O)c2cc(Cl)ccc2F)CC1 | 92 | 32 | 48 |
| CN(C)CCCNC(=O)c1ccccc1Sc1ccccc1C#N.Cl | 89 | 3 | 11 |
| CN1CCCN(c2ccnc3cc4c(cc23)N(C(=O)c2ccc(Cl)cc2Cl)CC4)CC1.Cl | 100 | 51 | 6 |

| Structure (SMILES) | Inhibition (Plasmodium falciparum [1]) [%] | Inhibition (Plasmodium falciparum [2]) [%] | Inhibition (HepG2) [%] |
| --- | --- | --- | --- |
| COC(=O)CCn1c(C2CCN(CC3CCC(NC(=O)/C=C/c4ccc(Cl)c(Cl)c4)CC3)CC2)nc2ccccc21 (configuration not stated) | 94 | 10 | 14 |
| CC(C)(C)Oc1ccc(C[C@@H]2NC3(C(=O)N(Cc4ccc(Cl)c(Cl)c4)c4ccccc43)C3C(=O)N(c4ccc(Br)cc4)C(=O)C32)cc1 (some centres not stated) | 86 | 25 | 1 |
| CCCCCCCN1CC[C@@H](CCCc2ccnc3ccc(OCCCCNC(N)=O)cc23)[C@@H](CC)C1.O=C(O)C(=O)O | 93 | 18 | 41 |
| Cc1ccc(CNC(=O)[C@H](Cc2ccccc2)Nc2cc(C)nc(NCc3ccccc3C)n2)cc1.O=C(O)C(F)(F)F | 97 | 50 | 23 |
| Cc1cccc(Nc2nccc(NCC(O)c3cccc(C(F)(F)F)c3)n2)c1 (configuration not stated) | 100 | 94 | 25 |
| COc1cccc(C(=O)Nc2ccc(S(=O)(=O)c3cc4c(cc3OC)CCN(C)CC4)cc2)c1 | 86 | 3 | 0 |
| CC(C)Oc1ccc(C=CC(=O)Nc2noc3ccccc23)cc1 | 96 | 95 | 2 |
| Cc1cc(C)nc(-n2[nH]c(C)c(Cc3ccc(C(C)(C)C)cc3)c2=O)n1 | 88 | 61 | 0 |
| COc1cc2nc(N3CCC(CNC(=O)c4ccc(C(C)=O)cc4)CC3)nc(N)c2cc1OC.O=C(O)C(F)(F)F | 96 | 15 | 10 |
| O=c1cc(NCCCCNCc2cccc(Br)c2)[nH]c2ccccc12 | 98 | 19 | 0 |
| Cc1ccc(-c2ccn(Cc3cccc(OCc4ccccc4)c3)n2)cn1.Cc1ccc(-c2ccnn2Cc2cccc(OCc3ccccc3)c2)cn1 | 82 | 64 | 0 |
| CCN1CCN(C(=O)NC(C(=O)N2CCCC(COc3ccc(Cc4ccccc4)cc3)C2)c2cccs2)C(=O)C1=O (configuration not stated) | 95 | 87 | 12 |
| COc1ccc(NC(=O)[C@H](CC(C)C)Nc2cc(C)nc(NCCc3ccc(F)cc3)n2)cc1.O=C(O)C(F)(F)F | 100 | 79 | 1 |
| O=C(/C=C/c1ccc(Cl)c(Cl)c1)NCCCCCN1CCC(C(=O)Nc2ccc(F)c(Cl)c2)CC1 | 100 | 0 | 25 |
| Cc1cc(F)ccc1Oc1nc(Nc2ccc(N3CCOCC3)c(F)c2)nc2c1S(=O)(=O)CCC2.Cl | 96 | 98 | 10 |
| C=CCc1c(C(=O)NCC23CC4CC(CC(C4)C2)C3)nc2ccccc2c1O | 86 | 79 | 40 |
| COc1ccc(OCc2ccccn2)c(C2CCN(CCCCNC(=O)c3ccc(NC(=O)c4ccc(Cl)cc4)cc3)CC2)c1.Cl | 98 | 71 | 18 |
| Cc1ccc(C2CCN(CCCCNC(=O)c3ccc(-c4ccc(C(F)(F)F)cc4)cc3)CC2)c(O)c1 | 100 | 49 | 92 |
| O=C(NCc1ccccc1)OC1CNCCC1c1ccc(C(O)Cc2ccccc2)cc1.O=C(O)C(F)(F)F (configuration not stated) | 87 | 5 | 8 |
